TDP1 cell CPT: DT40-hTDP1 cell growth loss with CPT. Potency, µM (highest dose often 46.2 µM), inactives show at the highest dose activity change, negative = growth inhibition, actives largely listed as inhibitors. chicken DT40 Tdp1-/-;hTDP1 cells + 20 nM CPT, ATP luminescence, 48 h. 12% of 420,000 active; note: potency is the fitted concentration of half-maximal effect; nearly all actives have a fitted effect of over 55% in size
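Chicken DT40 Tdp1-/- cells complemented with human TDP1, 400 cells/well, exposed to compounds plus 20 nM camptothecin for at least 48 h at 37 C; viability read as ATP content by CellTiter-Glo luminescence.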
HT1080 IDH1KD tx: HT-1080 IDH1 knockdown cell toxicity (counter line) | Potency, µM (titrated, usually from 46.1 µM), for inactives: at the highest dose activity, negative = toxicity, hits mostly cytotoxic | 2% of 360,000 active | AID 686971 | HT-1080 IDH1 knockdown viability, ATP luminescence, 48 h;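 note: potency is the fitted concentration of half-maximal effect; 0% = DMSO wells and -100% = cell-free medium wells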
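Using the IDH1-knockdown HT-1080 line run in the same batch and compound series as the NT line, viability after 48 h at 37 °C was determined by CellTiter-Glo luminescence and expressed as % activity.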
DT40 TDP1 no CPT: qHTS for Inhibitors of human tyrosyl-DNA phosphodiesterase 1 (TDP1): qHTS in cells in absence of CPT; DT40 Tdp1-/- hTDP1 cells, no CPT, ATP luminescence, 48 h; Potency, µM (series often up to 46.2 µM), for inactives: at the highest dose activity change, negative = growth inhibition, usual class: inhibitors; 15% of 420,000 active; note: potency is the fitted concentration of half-maximal effect; nearly all actives have a fitted effect of over 55% in size
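Camptothecin absent (DMSO only). Human TDP1-complemented DT40 knockout cells, 400 cells/well, 37 °C for minimum 48 hr; ATP measured via CellTiter-Glo, 30 min dark incubation, luminescence.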
HT1080-NT tox: kills 2HG-producing HT-1080-NT fibrosarcoma cells | AID 686970 | HT-1080-NT fibrosarcoma viability, CellTiter-Glo ATP luminescence, 48 h | 1.6% of 360,000 active | Potency, µM (top dose mostly 46.1 µM), inactives show top-dose activity, negative = less viability, usual class: cytotoxic;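 note: NT is the 2HG producing partner of a matched IDH1 knockdown line; potency is the fitted concentration of half-maximal effect; 0% = DMSO-treated cells and -100% = media-only wells without cells; nearly all actives have a fitted effect of over 55% in size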
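750 cells/well, RPMI + 5% FBS; 2 h settle, compound pin-transfer, 48 h at 37 degrees C. CellTiter-Glo 10 min RT, luminescence. Normalized to DMSO and media-only wells.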
IL-1B inflam inh: blocks inflammasome-driven IL-1 beta release. 4.7% of 360,000 active. activity change, % at 57.5 µM. THP-1 LPS/ATP IL-1B secretion, AlphaLISA, 16 h; hits give low values; in the data active = activity change below about -50%; inconclusive = mostly about -30% to -49%
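Secreted IL-1B measured by AlphaLISA bead assay after 16 h compound exposure of THP-1 cells; compounds (final up to 57.5 uM) added 1 h before LPS (250 ng/mL) and ATP (1.25 mM) stimulation; lower signal means less secretion.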
The depositor's hits bear a star; ? = inconclusive; . = no result given; [ ] = another dose, or the depositor's remark. Most compounds without a hit are left out; they make up all but 19% or so of the library. Unless noted, calls come from the whole dose curve; as a rule, active = well fitted curve in the direction sought with a large enough effect; inconclusive = small, poorly fitted or top-dose-only effect, or another doubt; inactive = no such curve, though single readings can be large; an effect the other way counts as inactive or inconclusive. Unless noted, % is set by controls: 0 for no effect and ±100 for the full control effect.

SMILES | TDP1 cell CPT | HT1080 IDH1KD tx | DT40 TDP1 no CPT | HT1080-NT tox | IL-1B inflam inh
CC(C)(C)OC(=O)NCCCC[C@H](NC(=O)c1nc[nH]c1C(=O)N1CCN(c2ccccc2)CC1)C(=O)OC(C)(C)C | ? | -19% | 18µM* | -1% | -55*
COc1ccc(C2c3ccc4ccccc4c3Oc3ncn(CCO)c(=N)c32)cc1 (stereo unspecified) | ? | 12µM* | 26µM* | ? | -100*
O=C(NCc1nnc2n1CCN(Cc1ccc(C(F)(F)F)cc1)CC2)c1cccc(F)c1 | 18%[9.04 µM] | . | ? | . | .
Cc1nnc(NC(=O)CCC(=O)NCc2ccco2)s1 | 14% | 8% | 1% | 5% | 7
CCOC(=O)N1CCC2(CC1)OC(=O)C(C)=C2C(=O)NCc1ccc(C)cc1 | -29% | . | -21% | . | .
Cc1ccc(S(=O)(=O)c2c(N)n(CCCN(C)C)c3nc4ccccc4nc23)cc1 | ? | -13% | ? | -10% | -29
CC(=O)c1cccc(NS(=O)(=O)c2c(C)nc3sc(C)cn3c2=O)c1 | 18µM* | . | 15µM* | . | .
O=C(CSc1ncnc2scc(-c3ccccc3)c12)N1CCN(c2ccccc2F)CC1 | ? | 8% | 18µM* | 11% | -1
O=C(NCc1cccs1)c1cc(-c2ccccc2)nc2ccccc12 | 23µM* | -1% | 21µM* | -4% | 12
CCc1ccc(NC(=S)NC2CC3CCCC(C2)N3Cc2cccs2)cc1 (stereo unspecified) | 18µM* | ? | ? | ? | -90*
COc1cccc(CNC(=O)CCCn2c(=O)c3cccn3c3ccc(F)cc32)c1OC | 12µM* | . | 8.2µM* | . | .
O=C(Nc1ccc(Cl)cn1)c1ccc(Oc2ccccc2)cc1 | 3% | -3% | ? | -14% | -67*
COC(=O)c1ccc(NC(=O)Nc2cccc(F)c2)cc1 | ? | ? | ? | ? | -92*
CCn1c(-c2cccnc2)nc2cc(NC(=O)COC)cc(C(=O)N3CCc4ccccc4C3)c21 | 0%[9.04 µM] | . | 5% | . | .
CCOc1ccccc1CNC(=O)c1nn(CC)cc1[N+](=O)[O-] | 5% | 1% | 1% | 1% | -12
Cc1cccc(NCc2cc(Cl)cc(Cl)c2O)n1 | -8% | 4%[9.24 µM] | 0% | ? | -51*
O=C(Cn1ncc2c3ccccc3n(Cc3ccccc3)c2c1=O)N1CCN(c2ncccn2)CC1 | -22% | -24% | ? | -7% | -1
O=C(Nc1ccccc1)C1=C[C@@H](c2ccc3c(c2)OCO3)C[C@@H](OCCCCO)O1 | -23% | 1% | -13% | 7% | -16
COc1ccc(NC(=O)C2CCCN(C(=O)c3cnn(-c4ccccc4)c3-n3cccc3)C2)cc1 (stereo unspecified) | ? | . | 10µM* | . | .
COc1ccccc1Nc1nc2ccc(Cl)cc2nc1-n1nc(C)cc1C | -3% | . | 1% | . | .
CCOC(=O)C1=C(CS(=O)(=O)c2ccccc2)NC(=O)NC1c1ccccc1OC (stereo unspecified) | ? | 11% | ? | 15% | 39
C[C@H](CO)N1C[C@H](C)[C@@H](CN(C)C(=O)Nc2ccc3c(c2)OCO3)Oc2c(NC(=O)Nc3ccc4c(c3)OCO4)cccc2C1=O | 16µM* | -8% | 23µM* | 0% | -11
O=C(Nc1ccc(Nc2ccccc2)cc1)c1ccccc1 | ? | -3% | 21µM* | -4% | -27
Cc1ccc(Cl)c(OC(=O)C2CSC3(C)CCC(=O)N23)c1 (stereo unspecified) | -6% | 4% | 8% | 2% | -1
CCCCN(C)CCCNC(=O)c1cc(Nc2ccc(OC)c(OC)c2)nc2ccccc12 | ? | -17% | ? | -23% | ?
SMILES | TDP1 cell CPT | HT1080 IDH1KD tx | DT40 TDP1 no CPT | HT1080-NT tox | IL-1B inflam inh
CC(C)C[C@@H](NC(=O)C1CCC(CNC(=O)[C@H](Cc2ccccc2)NC(=O)OC(C)(C)C)CC1)C(=O)O (stereo partly specified) | 44% | 2% | 1% | -2% | 12
COc1cccc(CNC(=O)Cn2cccc2C(=O)c2ccccc2)c1 | -14% | . | -11% | . | .
CCCOc1ccc(-c2nc3c(c(=O)[nH]c(=O)n3Cc3ccccc3)n2CCO)cc1OCC | ? | -1% | 16µM* | -21% | 1
O=C(NCCc1ccccc1)c1ccc(Cl)c(S(=O)(=O)N2CCCC2)c1 | ? | -1% | ? | -2% | 12
O=C(Nc1ccc(N2CCN(C(=O)c3ccccc3)CC2)c(Cl)c1)c1ccco1 | 16µM* | ? | 13µM* | -20% | -79*
COc1cc(C(=O)NC(=S)NNC(=O)c2ccc3c(c2)OCO3)cc(OC)c1OC | ? | ? | ? | ? | 39
O=C(N/N=C\c1ccc(F)cc1)c1ccc(F)cc1 | 12% | 21% | 3% | 27% | 0
C[C@@H]1CC=C[C@H]2[C@H]1C(=O)N(Cc1ccccc1)[C@H]2c1ccc(F)c(-c2ccc(N(C)C)cc2)c1 | 8.2µM* | -27% | 15µM* | ? | -1
COc1ccc(NC(=O)/C(C#N)=C\C=C\c2ccco2)cc1 | 8.2µM* | 21µM* | 2.9µM* | ? | -22
O=C(NCCc1ccccc1)c1ccc(-c2ccc(F)c(F)c2)c2ccoc12 | 16µM* | 9% | 4.1µM* | -8% | 0
CCc1nc2c(OCc3ccc(Cl)cc3)cccn2c1N(C)C(=O)c1ccncc1 | 21µM* | -8% | 21µM* | -9% | -7
Cc1ccc(NC(=O)c2sc3nc[nH]c(=O)c3c2C)c(C)c1 | -29% | -6% | -29% | -6% | 26
N#Cc1ccc(Cl)cc1NC(=O)CNCc1cccs1 | 9% | 21% | 2% | 13% | 33
CCCCCn1c(C(Cc2ccccc2)NC(C)=O)nc2ccccc21 (stereo unspecified) | ? | 3% | 26µM* | 15% | -14
Cc1ccc2nc(-c3ccccc3)c(Cc3ccsc3)n2c1 | 15µM* | -6% | 16µM* | 1% | -13
COc1ccc(-c2cc(C(F)(F)F)c(C#N)c(SCC(=O)Nc3ccccc3F)n2)cc1 | 1% | . | -16% | . | .
Cc1cc(C)c(S(=O)(=O)Nc2nnc(CC(C)C)s2)c(C)c1 | -11% | -3% | -2% | -8% | 0
CCNC(=S)NNC(=O)c1cc(-c2cccc(OCC)c2)nc2ccccc12 | 15µM* | 7% | 10µM* | ? | -1
Cc1cc(C)cc(NC(=O)C2CCCN(C(=O)c3cnn(-c4ccccc4)c3-n3cccc3)C2)c1 (stereo unspecified) | 18µM* | . | 18µM* | . | .
COc1ccc(S(=O)(=O)N2CCOC23CCN(S(=O)(=O)c2cc(C)ccc2C)CC3)cc1 | 21µM* | 5% | ? | -2% | -1

Compound activity: PubChem, National Center for Advancing Translational Sciences (NCATS)
